“And” between values parts separate entries of the source, which are not always exact repeats. Equal entries are not always repeated. Among all 260,000 compounds or so, about 1,500 (0.58%) were called active. Another 5% or so got no clear call; they are omitted.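 How the source made its calls: active means inhibition above a set limit at one or more doses, reproduced on every date tested; inconclusive means results disagree between test dates, or hit never tested in dose response; inactive means the rest.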 A selection follows. Results with a measured potency or affinity are listed apart.
These compounds were tested against Virion infectivity factor (Human immunodeficiency virus type 1 group M subtype B (isolate BH10)) + Virion infectivity factor (Human immunodeficiency virus type 1 group M subtype B (isolate BRU/LAI)) + Virion infectivity factor (Human immunodeficiency virus type 1 group M subtype B (isolate PCV12)) + Virion infectivity factor (Human immunodeficiency virus type 1 group M subtype B (isolate HXB2)) + DNA dC->dU-editing enzyme APOBEC-3G (Homo sapiens) (UniProt P69720+P69721+P69722+P69723+Q9HC16) (assay: inhibitors of Vif binding to APOBEC3G peptide, primary screen, biochemical, TR-FRET, GST-Vif 1-94, biotin-A3G peptide, dose response retest (AID 1117319;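 further: Vif residues 1-94 fused to GST binding biotinylated APOBEC3G peptide 110-148; 0% = full assay without inhibitor and 100% = GST in place of GST-Vif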)). Details: hits give high values.

inhibition, inactive:
Cc1ccc(-c2cc(C(=O)NC3=NCCS3)c3ccccc3n2)cc1C -1.5%
O=S(=O)(CC=CCS(=O)(=O)c1ccccc1)c1ccccc1 -17%
Cc1nc2nc(C(F)(F)F)[nH]c2nc1C 0.02%
CC(C)(C)NC(=O)C(c1ccc(F)cc1)N(Cc1ccco1)C(=O)CCC(=O)Nc1nccs1 (centres undefined) 5.5%
CN[C@@H](C)C(=O)NC[C@H]1O[C@@H](n2cnc3c(N)ncnc32)[C@H](O)[C@@H]1O -3.01%
CC1(C)CC(=O)c2c(O)cc(O)cc2O1 -0.4%
C/C=C(/C)C(=O)Nc1cccc(C2=NOC3(C2)C[C@@H](C(N)=O)N(C(=O)/C=C/CC)C3)c1 (some centres undefined) 13.8%
C/C=C(/C)C(=O)Nc1cccc(C2=NOC3(C2)C[C@@H](C(N)=O)N(C(=O)CC(c2ccccc2)c2ccccc2)C3)c1 (some centres undefined) 24%
C/C=C\C(=O)Nc1cccc(C2=NOC3(C2)C[C@H](C(N)=O)N(C(=O)/C=C/CC)C3)c1 (some centres undefined) 5.75%
CCC(=O)Nc1cccc(C2=NOC3(C2)C[C@@H](C(N)=O)N(C(=O)CC(c2ccccc2)c2ccccc2)C3)c1 (some centres undefined) 7.06%
CCC(C)(C(=O)NC1CCCCC1)N(Cc1cccs1)C(=O)Cc1cccs1 (centres undefined) 23.9%
COc1cccc(OC)c1NC(=O)C1CCCN1C(=O)Nc1cccc(Cl)c1 (centres undefined) -0.22%
O=C(/C=C/c1cccc([N+](=O)[O-])c1)Nc1ccccn1 7.78%
CCOc1ccccc1NC(=O)COC(=O)COc1cccc2c1OC(C)(C)C2 2.02%
COC(=O)C(C)N1C(=O)S/C(=C\c2ccc(-c3ccc(C(=O)O)cc3C)o2)C1=O (centres undefined) 15.9%
O=C(O)c1ccccc1-c1ccc(/C=C2\SC(=O)N(c3ccccc3)C2=O)o1 3.86%
Cc1cccc(-n2ccnc2SCC(=O)O)c1C -0.53%
O=C(COc1ccc(Cl)cc1Cl)c1ccc[nH]1 19.3%
Cc1ccccc1OCC(=O)OCC(=O)c1ccc[nH]1 7.12%
Cc1ccnc(NC(=O)CCNC(=O)c2ccc(Cl)cc2)c1 -5.97%
COc1ccccc1N1CCN(C(=O)CSc2nnc(NC(=O)C3CC3)s2)CC1 9.27%
c1ccc(C2CNCCc3ccccc32)cc1 (centres undefined) -8.69%
CN1CCc2cc(Cl)c(O)cc2[C@@H](c2ccccc2)C1 -6.09%
CCc1cccc(C)c1NC(=O)Nc1c(Br)cnn1C -8.57%
Cc1ccc(S(=O)(=O)N2C[C@H]3[C@H]4C(=O)N(c5ccccc5)C(=O)[C@H]4C[C@H](OC(=O)NC4CCCC4)[C@@]3(O)C2)cc1 -0.48%
CC(OC(=O)c1ccc2c(c1)OCCO2)C(=O)NC1CCCCC1C (centres undefined) -7.15%
COc1ccc(C=C2C(=O)c3ccccc3C2=O)cc1O 4.34%
COc1cc(C=C2C(=O)c3ccccc3C2=O)ccc1O -0.66%
C#CCSC1=C(C#N)C(c2cccs2)C(C(=O)OCC)=C(C)N1 (centres undefined) 8.23%
CCOC(=O)C1=C(C)NC(SCC(N)=O)=C(C#N)C1c1cccs1 (centres undefined) -2.81%
Cn1c(SCC(=O)Nc2sc3c(c2C#N)CCC3)nnc1C1COc2ccccc2O1 (centres undefined) 2.45% and 32%
CCOC(=O)c1oc2ccccc2c1COC(=O)CNC(=O)c1cccc(C)c1 -6.29%
CN(C)Cc1c(C(=O)N/N=C/c2cccc(OCc3ccccc3)c2)nnn1-c1nonc1N 19.4%
CCN(CC)c1ccc(C(=O)NNC(=O)c2cccn2C)cc1 5.54%
O=C(O)c1ccc2c(c1)CCCN2 -1.03%
O=S(=O)(c1ccc2c(c1)CCCN2)N1CCCCC1 8.06%
CCOc1ccc(NC(=O)CN2CCN(CC(=O)Nc3ccc(C(N)=O)cc3)CC2)cc1 -3.98%
COc1ccc2c(c1)CC/C(=C/c1ccccn1)C2=O -2.19%
CCOc1ccc(/C=C/C2=Cc3c(sc(NC(=O)CSc4n[nH]c(N)n4)c3C#N)C(C)(C)C2)cc1 1.67%
Cc1ccsc1/C=C/C1=Cc2c(sc(NC(=O)CSc3n[nH]c(N)n3)c2C#N)C(C)(C)C1 22.1%
COC1C=COC2(C)Oc3c(C)c(O)c4c(O)c(c(CN5CCN(C)CC5)c(O)c4c3C2=O)NC(=O)C(C)=CC=CC(C)C(O)C(C)C(O)C(C)C(OC(C)=O)C1C (centres undefined) 13.7%
CO[C@H]1C=CO[C@@]2(C)Oc3c(C)c(O)c4c(O)c(c(C=NN5CCN(C6CCCC6)CC5)c(O)c4c3C2=O)NC(=O)C(C)=CC=C[C@H](C)[C@H](O)[C@@H](C)[C@@H](O)[C@@H](C)[C@H](OC(C)=O)[C@@H]1C -8.62%
CCCn1c2ccc(C)cc2c2nnc(SCCN3CCOCC3)nc21 -4.1%
CC(C)N1CCC(=O)NC1=O 3.79%
Cc1ccc(SCC2=NNC(=O)C2)cc1 74.7%
O=C1CC(CSc2ccc(Cl)cc2)=NN1 -2.88%
COc1ccc(CCNC(=O)c2ccc(NS(=O)(=O)c3c(C)noc3C)cc2)cc1OC -8.32%
COc1cccc(C(=O)N[C@@H](CCSC)c2nc3ccccc3[nH]2)c1 5.58%
N#CC1=C(N)C(C#N)(C#N)C(c2cccnc2)C2COCC=C12 (centres undefined) 0.31%
Cc1ccc(C2C3CSCC=C3C(C#N)=C(N)C2(C#N)C#N)cc1 (centres undefined) 8.68%
CCOC(=O)c1c(C)[nH]c(C(=O)OCC(=O)Nc2cccnc2Cl)c1C -0.74%
O=C(CN1/C(=C(/O)c2ccccc2)C(=O)c2ccccc2S1(=O)=O)c1ccccc1 -0.58%
Cc1ccc(C(=O)CN2/C(=C(\O)c3ccccc3)C(=O)c3ccccc3S2(=O)=O)c(C)c1 2.58%
COc1cccc(-c2nnc3sc(-c4ccco4)nn23)c1 5.27%
c1coc(-c2nn3c(-c4ccco4)nnc3s2)c1 24.5%
CCOc1ccccc1NC(=O)CSc1n[nH]c(=O)n1-c1ccccc1 -11.6%
COC(=O)CNc1ccc2c(c1)OCO2 26.3%
CCOC(=O)Nc1ccc2c(c1)OCO2 -0.36%
Cn1c(CNC(=O)CNC(=O)c2cccc(F)c2)cc(=O)n(C)c1=O 1.22%
O=C1CC(N2CCSCC2)C(=O)N1c1cccc(Cl)c1 (centres undefined) 2.84%
N=C1/C(=C/c2ccco2)C(=O)N=C2SC(CC(=O)N3CCCC3)=NN12 22.9%
COc1ccc(/C=C2/C(=N)N3N=C(CC(=O)N4CCCC4)SC3=NC2=O)cc1 -6.36%
COc1ccc(CNC(=O)COC(=O)c2[nH]c(C)c(C(C)=O)c2C)cc1OC 7.14%
CN(c1ccc(OCC(=O)NC2CCC(O)CC2)cc1)S(=O)(=O)c1ccc(Cl)cc1 (centres undefined) -2.71%
O=c1cc(-c2ccccc2F)oc2ccccc12 17.5%
O=c1cc(-c2ccccc2Cl)oc2cc(O)cc(O)c12 -0.34%
O=c1[nH]c(=O)n(Cc2ccccc2)c2nc(-c3cccs3)n(CCO)c12 0.78%
Cc1ccc(S(=O)(=O)Cn2nnnc2C(CC(C)C)N2CCN(C(=O)c3ccco3)CC2)cc1 (centres undefined) 28%
Cc1ccc(S(=O)(=O)Cn2nnnc2C(CC(C)C)N2CCN(c3ccccc3)CC2)cc1 (centres undefined) -7.24%
Cc1ccc2cccc(Oc3ncnc4scc(-c5ccccc5)c34)c2n1 -1.8%
COC(=O)CSc1ncnc2scc(-c3ccccc3)c12 13.7%
COc1ccc(C2CC(=O)c3ccccc3O2)cc1 (centres undefined) 18.3%
COc1cc(C)cc2c1OC(c1ccccc1)CC2=O (centres undefined) -0.37%
O=c1c2cn[nH]c2[nH]c(=S)n1-c1ccccc1F -1.23%
CCC(C)NCCCOc1c(C)cc(C)cc1Br (centres undefined) -1.93%
COCC(=O)N(CCc1ccc(OC)cc1)Cc1nc2ccccc2c(=O)[nH]1 0.5%
CCC(CC)C(=O)N(CCc1ccc(OC)cc1)Cc1nc2ccccc2c(=O)[nH]1 -1.67%
O=C(CNC(=O)c1cccc(Cl)c1)NCC(c1cccs1)N1CCOCC1 (centres undefined) -8.67%
Cc1nnc2ccc(-c3cccc(NS(C)(=O)=O)c3)nn12 30.9%
Cc1cc(C)n2c(SCC(O)=C(C#N)c3nc4ccccc4[nH]3)nnc2n1 -1.4%
CCCn1c(SC/C(O)=C(\C#N)c2nc3ccccc3[nH]2)n[nH]c1=O 8.52%
O=C(Nc1ccccn1)C1CCN(S(=O)(=O)c2cccs2)CC1 -2.3%
O=C(Nc1ccc(Cl)cn1)C1CCN(S(=O)(=O)c2cccs2)CC1 2.8%
Cc1ccc(S(=O)(=O)NCC(=O)OC(C(=O)c2ccccc2)c2ccccc2)cc1 (centres undefined) 17.9%
CCCCN1C(=O)C(CC(=O)NCc2ccco2)CC(C(=O)N(CC)CC)=C1C (centres undefined) -1.7%
Cn1cc(C(=O)N/N=C/c2ccc(Br)c([N+](=O)[O-])c2)c2ccccc21 -0.7%
NC(=O)COC(=O)CNC(=O)c1ccc(Cl)cc1 -2.39%
Cc1cccc(C(=O)Nc2sc3c(c2C#N)CCCCC3)c1 -5.88%
Cc1ccc(C(=O)Nc2sc3c(c2C#N)CCCCC3)cc1C -3.7%
